A selection: hits, their analogues and other compounds. The true share with any hit is near 1.1%.
Calb FLC: affects C. albicans growth with fluconazole | C. albicans CaCi-2 (fluconazole-resistant clinical isolate) + fluconazole, Alamar Blue growth, 48 h | growth inhibition, % (concentration not given with the values) | actives 0.57% (n = 300,000) | AID 1979;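 active = growth inhibition above about 58% in most replicates, limit read from the data, passing the limit was not always enough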;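 note: all wells also contain fluconazole at 8 µg/ml as a sub-toxic cotreatment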
zVAD death inh: blocks zVAD induced death of L929 cells; actives 0.38% (n = 220,000); viability rescue, % at 10 µM; AID 1377; L929 zVAD necroptosis rescue, ATP luminescence, 24 h; with zVAD 60 µM;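 active = activation, scaled between plate controls, above about 75%, limit read from the data; inactive = activation under that limit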
TNF death inh: blocks TNF-alpha induced death of Jurkat FADD-/- cells. activation (protection from cell death), % at 10 µM. Jurkat FADD-/- TNF necroptosis rescue, ATP luminescence, 24 h; 0 = TNF only, 100 = no-TNF cells. actives 0.068% (n = 220,000);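 active = activation, meaning protection from cell death, of at least 50% relative to plate controls; inactive = activation below 50%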;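 note: necroptosis triggered by 40 ng/mL TNF-alpha added together with compound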
HIF act: HIF pathway transcriptional activation | U2OS HRE-luciferase reporter, luminescence; normalized: DMSO 0%, desferrioxamine 100% | activation, % at 7.5 µM (by protocol) | actives 0.32% (n = 300,000) | AID 1910;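 active = mean activation of at least 10% of the iron chelator positive control signal, with at least half of replicates also reaching 10%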
Of the large screens only hits and unclear results are named; the others gave an inactive call.

CCN1/C(=C/c2cccc[n+]2C)Sc2ccc(OC)cc21	Calb FLC 99 (no result: zVAD death inh, TNF death inh)
Nc1ccc(S(=O)(=O)NNC(=O)C(=O)NNc2ccccc2)cc1	Calb FLC 105.7
NC(=O)c1ccsc1NC(=O)CSc1nnc(Nc2ccccc2)s1	none
O=C(CN1C(=O)COc2ccc(S(=O)(=O)N3CCCCCC3)cc21)NCc1ccc(F)cc1	none (no result: zVAD death inh, TNF death inh)
Fc1ccccc1-c1ccc(/C=N/Nc2nc3ccccc3[nH]2)o1	none (no result: Calb FLC)
COc1ccc(NC(=O)c2cccs2)cn1	HIF act 19
Cc1c(Cl)ccc2sc(NC(=O)C3CC3)nc12	none (no result: zVAD death inh, TNF death inh)
COc1ccc(C)cc1N(CC(=O)NCCSCc1cccc(Cl)c1)S(C)(=O)=O	none (no result: zVAD death inh, TNF death inh)
[O-][N+]1=c2ccc(Nc3ccccc3)cc2=NC12CCCCC2	Calb FLC 108
Cc1ccc(C)c(OCc2cc(C(=O)N3CC[C@H](O)C3)no2)c1	none (no result: zVAD death inh, TNF death inh)
CC(C)c1cc(-c2cc(C(=O)NCc3ccccc3)on2)nc(NCC2CC2)n1	none
CCc1ccc(OCC(=O)Nc2ccncc2)c(Br)c1	HIF act 13.5 (no result: zVAD death inh, TNF death inh)
O=C(NC1CCCC1)C(c1ccccn1)N(Cc1ccccc1F)C(=O)c1csnn1 (centres undefined)	none (no result: zVAD death inh, TNF death inh)
O=C(NCCN1C(=O)S/C(=C\c2ccc(OC(F)F)cc2)C1=O)c1cnccn1	none
Cn1c(N/N=C/c2c[nH]c3ccccc23)nc2ccccc21	Calb FLC 83.6
Cc1ccsc1/C=N/Nc1nc2ccccc2s1	none
Clc1ccc2c(c1)C(c1cccs1)=NNC(c1cccnc1)=N2	Calb FLC 90
CC(C)N1C(=S)N(Cc2ccco2)C(=O)C1CC(=O)Nc1ccccc1 (centres undefined)	none
CCOc1cc(/C=C2\SC(=O)N(c3ccc(O)cc3)C2=O)ccc1O	none
N#Cc1c(-c2ccc(Cl)cc2)cc(-c2ccccc2)nc1SCC(=O)O	Calb FLC 88.2 (no result: zVAD death inh, TNF death inh)
COCCN(C(=O)CSc1nnc(-c2ccc(C(C)(C)C)cc2)n1N)c1c(N)n(CC(C)C)c(=O)[nH]c1=O	none (no result: zVAD death inh, TNF death inh)
O=C(NNC(=O)c1cc2ccccc2cc1O)c1cccs1	Calb FLC 91.4 (no result: zVAD death inh, TNF death inh)
Cc1c(C(=O)N/N=C/c2ccc(O)c(Br)c2)sc(N)c1C#N	zVAD death inh 76.4 (no result: Calb FLC, HIF act)
CSc1nn(-c2ccc(C(=O)OC(C(=O)NC(N)=O)C(C)C)cc2)c(=S)s1 (centres undefined)	none
COc1ccc(-n2cnc3cc(NS(=O)(=O)c4ccccc4)ccc32)cc1	TNF death inh 53
COc1ccc(/C=C(/NC(=O)c2ccccc2)c2nc3ccc(Cl)cc3[nH]2)cc1OC	Calb FLC 70.2
Cc1cc(N/N=C/c2c[nH]c3ccccc23)c2ccccc2n1	none
CCN(CC)CC(=O)Nc1ccc2c(c1)Nc1ccccc1CC2	zVAD death inh 83.6
Cc1ccn2c(=O)nc(SCC(=O)NCc3ccccc3Cl)nc2c1	none (no result: zVAD death inh, TNF death inh)
Cc1ccc(F)cc1NC(=O)Nc1cc(C(C)(C)C)nn1C	Calb FLC inconclusive
Cc1cc(C(=O)N2CCCC(N3CCN(c4cccc(C(F)(F)F)c4)CC3)C2)no1 (centres undefined)	none (no result: zVAD death inh, TNF death inh)
CCN1CCN(Cc2ccc(NC(=O)c3ccc(C)c(NC(=O)N4CCNC4=O)c3)cc2C(F)(F)F)CC1	none
COc1cc(OC)c2nc(C)c3c(c2c1)N(c1ccc(O)cc1)CC3	HIF act 16
CC(C)(C)c1ccc(OCC(=O)Nc2ccncc2)c(Br)c1	none (no result: zVAD death inh, TNF death inh)
COc1cccc(C(=O)N/N=C(/CCC(=O)O)c2ccccc2)c1	none
Cc1nc(-c2ccc(S(=O)(=O)N3CCN(CCc4ccccc4)CC3)s2)cs1	none
CC(=O)c1cccc(CN2CCCC(C(=O)Nc3cccc(-n4cccn4)c3)C2)c1 (centres undefined)	none (no result: zVAD death inh, TNF death inh)
COc1cc(/C=N/NC(=O)c2cc(-c3cccc(Br)c3)nc3ccccc23)cc(OC)c1O	none (no result: zVAD death inh, TNF death inh)
CCCCn1c(=O)[nH]c(=O)c2c1nc(-c1ccc(-c3ccccc3Br)o1)n2CC	Calb FLC 104
O=C(NCc1ccccc1)c1sc(=S)n2c1[nH]c(=O)c1ccccc12	Calb FLC 87.2
CCOc1ccc2nc3cc(NCc4ccc(OC)cc4)ccc3c(N)c2c1	Calb FLC 102.0 (no result: zVAD death inh, TNF death inh)
CCc1ccc(OCC(=O)NNC(=S)NC(=O)C2CC2)c(Br)c1	Calb FLC 107.1 (no result: zVAD death inh, TNF death inh, HIF act)
COc1ccc(/C=N/NC(=O)C(=O)Nc2ccccn2)cc1OC	none
COc1ccc(N2CCN(C(=O)CN(C)S(=O)(=O)c3cc(C)ccc3OC)CC2)cc1	HIF act 465
COc1ccc(-c2[nH]ncc2CN(C)Cc2ccccn2)c(OC)c1	none

Screens (PubChem)
